In test [1] the target is Cytochrome P450 3A4 (Homo sapiens) (UniProt P08684). Description: qHTS Assay for Inhibitors and Substrates of Cytochrome P450 3A4 (AID 884). Further: nearly all actives have a fitted effect of over 50% in size. Further: potency means the concentration at half of the fitted maximal effect. On activity change, negative = inhibition: on the % scale 0 is the no-effect control and ±100 the full control effect. A digest of the protocol: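 Luminescent readout of luciferin produced by CYP3A4 (20 nM) dealkylation of Luciferin-PPXE, 25 uM (its KM). NADPH-driven reaction ran 60 min at RT after 10 min compound preincubation; data scaled to 57 uM ketoconazole as 100% inhibition.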
Sequence of Cytochrome P450 3A4 (Homo sapiens) (P08684 whole entry, looked up): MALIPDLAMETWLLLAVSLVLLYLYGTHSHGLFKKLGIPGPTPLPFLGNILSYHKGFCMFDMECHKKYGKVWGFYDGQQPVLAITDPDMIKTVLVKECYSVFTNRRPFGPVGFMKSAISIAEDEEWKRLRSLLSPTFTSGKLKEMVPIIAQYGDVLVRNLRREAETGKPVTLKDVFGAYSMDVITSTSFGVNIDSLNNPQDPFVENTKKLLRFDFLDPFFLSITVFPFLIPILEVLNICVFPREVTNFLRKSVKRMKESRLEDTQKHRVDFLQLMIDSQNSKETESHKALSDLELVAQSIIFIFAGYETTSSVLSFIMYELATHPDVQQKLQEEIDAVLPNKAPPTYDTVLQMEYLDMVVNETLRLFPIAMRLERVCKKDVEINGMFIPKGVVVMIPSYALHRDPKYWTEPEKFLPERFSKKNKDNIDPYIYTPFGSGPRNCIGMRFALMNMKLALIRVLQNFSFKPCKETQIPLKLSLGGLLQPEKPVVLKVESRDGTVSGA

Test [2] in a line: qHTS Assay for Lipid Storage Modulators (AID 1519; calls by dose curve). Particulars: Drosophila S3 cells, BODIPY lipid droplet/cell ratio, laser cytometry, cells loaded with oleic acid; for activity change, negative = inhibition: at 57.5 µM (top of the series). In outline:
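Cells seeded at 5,000 per well were treated with compounds over a concentration series and loaded with oleic acid (400 uM, as added). Lipid droplet fluorescence (488 nm excitation, 500-530 nm channel) was read by laser-scanning cytometry and normalized to 20 uM Triacsin C.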
Background: qHTS replaces the single test concentration by a dilution series.

In test [3] the target is DNA dC->dU-editing enzyme APOBEC-3G (Homo sapiens) (UniProt Q9HC16). As to the kind of experiment: qHTS for inhibitors of Vif-A3G interactions: Validation (AID 588379). Further: 0% is about no effect. In outline: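 Yellow fluorescence (Ex 488, Em 500-530) of Vif-coexpressing HeLa A3G-eYFP cells, scanned by Acumen cytometer, reports blocked A3G degradation. Cells plated at 700/well overnight at 37 deg C before compound addition, then a further overnight compound incubation at 37 deg C.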
Sequence of DNA dC->dU-editing enzyme APOBEC-3G (Homo sapiens) (Q9HC16 whole entry, looked up): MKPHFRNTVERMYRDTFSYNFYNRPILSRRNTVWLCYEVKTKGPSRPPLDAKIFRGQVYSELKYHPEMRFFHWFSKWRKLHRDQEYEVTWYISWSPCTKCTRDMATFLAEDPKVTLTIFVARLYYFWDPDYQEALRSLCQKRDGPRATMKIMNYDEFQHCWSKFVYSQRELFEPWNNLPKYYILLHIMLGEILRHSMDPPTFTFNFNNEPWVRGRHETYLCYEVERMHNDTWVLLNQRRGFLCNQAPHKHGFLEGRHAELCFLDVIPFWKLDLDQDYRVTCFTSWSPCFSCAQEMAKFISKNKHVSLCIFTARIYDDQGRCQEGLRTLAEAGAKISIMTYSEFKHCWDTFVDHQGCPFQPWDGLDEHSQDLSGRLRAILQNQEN

Test [4] can be described thus: Confirmation and Secondary Assay for Modulators of Hemoglobin Beta Chain Splicing at IVS2 654 locus (AID 910).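 Further: HeLa cells stably carrying EGFP split by mutant beta-globin IVS2-654 intron; % of control where 0% means no effect.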 A digest of the protocol: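 HeLa cells stably expressing EGFP interrupted by β-globin IVS2-654 intron, seeded overnight in Opti-MEM/2% FCS, then treated 2 days at 37 °C. Restored splicing read as total peak GFP intensity per well by laser scanning cytometry (488 nm excitation, 500–520 nm emission); 500 nM antisense PNA as control.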

Test [5] in a line: Confirmation and Secondary Assay for Modulators of Hemoglobin Beta Chain Splicing at IVS2 705 locus (AID 930).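 Further: HeLa cells stably expressing the EGFP-705 splicing reporter; GFP fluorescence per well restored by corrected splicing of the IVS2-705 intron in EGFP; % of control where 0% means no effect.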 A digest of the protocol: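 Secondary splice-site specificity test uses HeLa expressing CMV-driven EGFP interrupted by IVS2-705; cells were treated 2 days at 37C with 500 nM antisense PNA as positive control.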
Test [6] concerns the target Ubiquitin carboxyl-terminal hydrolase 1 (Homo sapiens) (UniProt O94782). Description: Inhibitors of USP1/UAF1: Pilot qHTS (AID 504865).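 Further: rhodamine fluorescence freed from ubiquitin-rhodamine substrate followed over time; top concentration of the series differs between compounds; on the % scale 0 is the no-effect control and ±100 the full control effect; nearly all actives have a fitted effect of over 35% in size.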 A digest of the protocol:
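USP1/UAF1 complex (1nM) preincubated with compound 15 min at room temperature, then Ub-Rho substrate (150nM final) added. Fluorescence read kinetically at 480/540 nm, 6 reads every 60 seconds. Buffer: 50mM HEPES pH 7.8, 0.5mM EDTA, 0.1 mg/ml BSA, 1mM TCEP, 0.01% Tween-20.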

Test [7] addresses Cytochrome P450 3A4 (Homo sapiens) (UniProt P08684). Description: qHTS Assay for Activators of Cytochrome P450 3A4 (AID 885). Further: nearly all actives have a fitted effect of over 65% in size. In outline:
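Human CYP3A4 dealkylates Luciferin-PPXE to luciferin, which luciferase detection converts to light. Substrate was at its KM (25uM), buffer 200mM KPO4, reaction 60 min at RT.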

Test [8] in a line: qHTS assay for small molecule antagonists of peroxisome proliferator-activated receptor delta signaling (AID 588535; active means well fitted inhibition curve with a large enough effect in the signal ratio, with a control signal flat, not every such curve was filed as active; the % refers to the signal ratio;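 on max response: cells co-treated with a PPAR-delta agonist as stimulator during compound exposure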). As to conditions: HEK293T PPARd-UAS-bla, beta-lactamase FRET ratio, 18 h; 460 nm channel. A digest of the protocol:
(§1)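 Fluorescence from CCF4-loaded GeneBLAzer PPAR-delta-UAS-bla HEK293T cells (2 hrs RT loading) quantified reporter inhibition after an 18 hr, 37 C compound exposure across a titration.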

For test [9], the target named is Peroxisome proliferator-activated receptor delta (Homo sapiens) (UniProt Q03181). Described as above. In outline:
as §1

The target in test [10] is Vitamin D3 receptor (Homo sapiens) (UniProt P11473). Description: qHTS assay for small molecule antagonists of vitamin D receptor signaling (AID 588541; calls by dose curve;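 further: receptor activated by calcitriol during compound treatment; on the % scale 0 is the no-effect control and ±100 the full control effect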). A digest of the protocol:
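VDR-UAS-bla HEK293T cells in 2% charcoal-stripped FBS were stimulated with 1-alpha,25-dihydroxyvitamin D3 (3 nM final) plus compound for 16 h at 37 C. The beta-lactamase CCF4 readout was normalized to 50 nM agonist and DMSO, and Hill fits gave IC50.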

Test [11] is described as follows: qHTS assay for small molecule agonists of retinoid X receptor alpha signaling (AID 588544; calls by dose curve). Particulars: HEK293T RXRa-UAS-bla, beta-lactamase reporter, 18 h; 530 nm emission.
Test [12] deals with Retinoic acid receptor RXR-alpha (Homo sapiens) (UniProt P19793). The test is described as above.
Sequence of Retinoic acid receptor RXR-alpha (Homo sapiens) (P19793 whole entry, looked up): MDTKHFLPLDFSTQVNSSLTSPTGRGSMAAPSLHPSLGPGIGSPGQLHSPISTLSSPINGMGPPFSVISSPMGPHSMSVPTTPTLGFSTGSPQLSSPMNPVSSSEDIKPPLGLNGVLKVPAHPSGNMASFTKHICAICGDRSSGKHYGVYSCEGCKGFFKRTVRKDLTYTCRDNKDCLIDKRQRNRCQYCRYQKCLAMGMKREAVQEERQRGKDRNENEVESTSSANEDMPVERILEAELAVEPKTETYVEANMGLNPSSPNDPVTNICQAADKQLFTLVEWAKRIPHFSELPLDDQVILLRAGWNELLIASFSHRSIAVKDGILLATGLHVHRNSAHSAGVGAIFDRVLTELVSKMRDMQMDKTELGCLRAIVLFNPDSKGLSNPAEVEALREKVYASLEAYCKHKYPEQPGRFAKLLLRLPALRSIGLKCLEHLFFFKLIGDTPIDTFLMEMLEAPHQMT
The nature of test [13]: qHTS assay for small molecule antagonists of retinoid X receptor alpha signaling (AID 588546; active means well fitted inhibition curve with a large enough effect in the signal ratio, with a control signal flat, not every such curve was filed as active; the % refers to the signal ratio;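 further: cells stimulated with 9-cis-retinoic acid as agonist; on the % scale 0 is the no-effect control and ±100 the full control effect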). As to conditions: HEK293T RXRa-UAS-bla, beta-lactamase ratio, antagonist mode; measured here: W530 green channel, cytotoxicity proxy. A digest of the protocol:
(§2)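 Beta-lactamase reporter inhibition, read as CCF4 fluorescence ratio (ex 405, em 460/530 nm) after 2 h at RT. HEK293T UAS-bla cells, 2500/well, were stimulated with 9-cis-RA at 500 or 100 nM final alongside test compound for 18 h at 37 C.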

For test [14], the target named is Retinoic acid receptor RXR-alpha (Homo sapiens) (UniProt P19793). The test is described as above. Particulars: HEK293T RXRa-UAS-bla, beta-lactamase ratio, antagonist mode. A digest of the protocol:
as §2

Test [15] deals with Peroxisome proliferator-activated receptor alpha (Homo sapiens) (UniProt Q07869). As to the kind of experiment: qHTS assay for small molecule agonists of the peroxisome proliferator-activated receptor alpha (PPARalpha) signaling pathway (AID 651778). Further: % of control where 0% means no effect. As to conditions: PathHunter PPARalpha complementation, chemiluminescence, 6 h; stronger effect = higher value. A digest of the protocol: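 Enzyme-fragment complementation assay in which ligand-bound PPARalpha translocates and forms an active enzyme that generates chemiluminescence. Cells were plated overnight, exposed to compound for 6 hr at 37 C, and then given detection reagent for 60 min at room temperature.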
Sequence of Peroxisome proliferator-activated receptor alpha (Homo sapiens) (Q07869 whole entry, looked up, the tested form may be a part): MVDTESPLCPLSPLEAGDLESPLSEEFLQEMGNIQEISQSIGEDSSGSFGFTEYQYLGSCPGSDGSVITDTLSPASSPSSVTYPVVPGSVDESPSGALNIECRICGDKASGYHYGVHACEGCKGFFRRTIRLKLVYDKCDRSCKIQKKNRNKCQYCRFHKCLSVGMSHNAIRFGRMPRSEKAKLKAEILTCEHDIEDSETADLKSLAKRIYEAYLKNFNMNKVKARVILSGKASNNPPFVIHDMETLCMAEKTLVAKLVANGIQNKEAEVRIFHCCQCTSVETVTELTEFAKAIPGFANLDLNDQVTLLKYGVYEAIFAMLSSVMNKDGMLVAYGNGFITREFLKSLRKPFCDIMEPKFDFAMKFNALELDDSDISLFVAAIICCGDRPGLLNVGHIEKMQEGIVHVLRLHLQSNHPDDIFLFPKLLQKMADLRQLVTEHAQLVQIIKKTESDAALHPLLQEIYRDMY

A short description of test [16]: qHTS assay for small molecule agonists of the antioxidant response element (ARE) signaling pathway measured by Nrf2-dependant transcriptional activity - cell viability counter screen (AID 720653; active means well fitted curve in the direction sought with a large enough effect in the repeat runs; an effect the other way counts as inactive or inconclusive; further: on the % scale 0 is the no-effect control and ±100 the full control effect). Particulars: ARE-bla HepG2 viability, CellTiter-Glo ATP luminescence, 16 h; stronger effect = lower value. A digest of the protocol: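 ARE-bla HepG2 cells treated with compounds for 16 h at 37C; this counter screen measures viability as intracellular ATP by CellTiter-Glo luminescence after 30 min at room temperature.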

Test [17] in a line: qHTS assay for cell viability of HEK293 cells (AID 743288). Further: on the % scale 0 is the no-effect control and ±100 the full control effect; nearly all actives have a fitted effect of over 50% in size. Particulars: ATP luminescence (CellTiter-Glo), 18 h; max response: stronger effect = lower value. In outline: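 After 18 h compound exposure at 37 C, parental HEK293 cells (2,000/well) are lysed with CellTiter-Glo and luminescence is read following 30 min at room temperature.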
Test [18] is described as follows: qHTS assay for cell viability of the p53RE-bla HCT-116 cell line (AID 743292). Further: on the % scale 0 is the no-effect control and ±100 the full control effect; nearly all actives have a fitted effect of over 55% in size. A digest of the protocol: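 After plating at 4,000 cells per well and a 5 h rest at 37 C, HCT-116 cells carrying p53RE-bla received test chemicals in DMSO. Sixteen hours later at 37 C, CellTiter-Glo was added and luminescence recorded following 30 min at room temperature.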
Test [19] addresses Nuclear receptor subfamily 1 group I member 2 (Rattus norvegicus) (UniProt Q9R1A7). As to the kind of experiment: qHTS assay for small molecule activators of the rat pregnane X receptor (rPXR) signaling pathway (AID 651751; call rule not given here; further: 0% is about no effect). As to conditions: rPXR reporter cells, luciferase (One-Glo), 24 h.
Where [20] appears, read: measured here: cell count channel max response.
Setting [21] is: measured here: lipid channel max response.

Consider nine compounds from PubChem BioAssay (NCATS).

Structures are written as SMILES. Inconclusive results are not listed. The source made the active and inactive calls. Unless noted, the call rests on the fitted dose curve; in most records, active means well fitted curve in the direction sought with a large enough effect; inconclusive means small, poorly fitted or top-dose-only effect, or another doubt; inactive means no such curve, though single readings can be large; an effect the other way counts as inactive or inconclusive.

Sequence of Nuclear receptor subfamily 1 group I member 2 (Rattus norvegicus) (Q9R1A7 whole entry, looked up): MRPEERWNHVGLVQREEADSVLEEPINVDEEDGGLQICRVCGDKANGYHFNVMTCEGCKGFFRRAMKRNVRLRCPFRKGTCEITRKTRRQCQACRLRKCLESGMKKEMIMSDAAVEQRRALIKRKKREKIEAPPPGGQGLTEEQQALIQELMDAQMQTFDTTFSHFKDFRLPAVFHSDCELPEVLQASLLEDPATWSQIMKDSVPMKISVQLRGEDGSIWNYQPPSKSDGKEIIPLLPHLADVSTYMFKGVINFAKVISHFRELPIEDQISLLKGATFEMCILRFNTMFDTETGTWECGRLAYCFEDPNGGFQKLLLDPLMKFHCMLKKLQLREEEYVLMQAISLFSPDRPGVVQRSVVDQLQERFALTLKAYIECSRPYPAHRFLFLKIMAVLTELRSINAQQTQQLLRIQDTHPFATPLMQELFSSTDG
Sequence of Peroxisome proliferator-activated receptor delta (Homo sapiens) (Q03181 whole entry, looked up): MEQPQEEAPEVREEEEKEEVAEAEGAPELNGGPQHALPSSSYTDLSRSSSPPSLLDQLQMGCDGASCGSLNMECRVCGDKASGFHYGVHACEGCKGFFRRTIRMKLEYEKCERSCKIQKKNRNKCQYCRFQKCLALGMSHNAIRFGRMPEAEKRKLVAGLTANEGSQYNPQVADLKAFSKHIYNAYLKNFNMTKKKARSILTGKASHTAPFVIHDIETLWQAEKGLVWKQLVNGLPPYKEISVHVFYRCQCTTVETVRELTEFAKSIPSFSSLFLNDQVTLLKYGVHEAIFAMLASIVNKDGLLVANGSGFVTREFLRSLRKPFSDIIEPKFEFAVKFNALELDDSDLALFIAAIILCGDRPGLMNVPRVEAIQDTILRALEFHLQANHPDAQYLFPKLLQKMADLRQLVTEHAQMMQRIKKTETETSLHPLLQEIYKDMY
Sequence of Vitamin D3 receptor (Homo sapiens) (P11473 whole entry, looked up): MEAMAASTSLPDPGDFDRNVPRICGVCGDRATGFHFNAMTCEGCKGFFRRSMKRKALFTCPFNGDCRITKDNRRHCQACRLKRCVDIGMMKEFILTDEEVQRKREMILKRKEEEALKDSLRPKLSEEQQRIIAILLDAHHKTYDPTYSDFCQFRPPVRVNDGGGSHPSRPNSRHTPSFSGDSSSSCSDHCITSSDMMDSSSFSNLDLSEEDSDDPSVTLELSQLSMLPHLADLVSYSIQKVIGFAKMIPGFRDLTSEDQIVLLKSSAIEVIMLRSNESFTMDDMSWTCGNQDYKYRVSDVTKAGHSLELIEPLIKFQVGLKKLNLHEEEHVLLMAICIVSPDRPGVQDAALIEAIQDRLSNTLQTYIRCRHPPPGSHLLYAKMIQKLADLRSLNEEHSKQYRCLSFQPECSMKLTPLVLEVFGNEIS
Sequence of Ubiquitin carboxyl-terminal hydrolase 1 (Homo sapiens) (O94782 whole entry, looked up): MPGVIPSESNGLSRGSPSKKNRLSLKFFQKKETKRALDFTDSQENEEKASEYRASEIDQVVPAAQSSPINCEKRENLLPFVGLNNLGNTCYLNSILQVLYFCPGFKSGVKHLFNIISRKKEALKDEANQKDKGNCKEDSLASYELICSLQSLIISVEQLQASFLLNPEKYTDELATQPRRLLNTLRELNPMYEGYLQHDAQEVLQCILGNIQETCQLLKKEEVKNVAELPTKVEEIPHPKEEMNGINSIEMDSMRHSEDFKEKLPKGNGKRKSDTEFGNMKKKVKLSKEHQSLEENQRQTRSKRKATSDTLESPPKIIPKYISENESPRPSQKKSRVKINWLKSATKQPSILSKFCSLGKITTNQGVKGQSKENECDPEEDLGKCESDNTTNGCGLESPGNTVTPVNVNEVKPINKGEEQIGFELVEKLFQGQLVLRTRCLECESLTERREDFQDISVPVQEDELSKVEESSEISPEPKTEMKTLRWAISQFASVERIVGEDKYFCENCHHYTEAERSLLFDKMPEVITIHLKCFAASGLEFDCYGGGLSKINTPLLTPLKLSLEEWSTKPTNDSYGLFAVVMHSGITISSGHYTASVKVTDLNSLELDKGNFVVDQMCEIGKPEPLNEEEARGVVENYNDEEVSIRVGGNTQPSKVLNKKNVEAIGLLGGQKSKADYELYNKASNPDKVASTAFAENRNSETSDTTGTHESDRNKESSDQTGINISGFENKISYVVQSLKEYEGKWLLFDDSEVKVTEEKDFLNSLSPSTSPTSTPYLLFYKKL

On to `O=c1cccc2n1CC1CC2CN(CCO)C1` (centres undefined), for which, in [1], the Potency result is “inactive”. For the same compound, in [2], the activity change, negative = inhibition was 3.63% (inactive). Also, the results for the max response in test [2] (setting [20]) and in [2] (setting [21]) were 9.42% and 15.7%, respectively. In addition, in test [3], the outcome was inactive.

In the case of `OC[C@@H]1CCCN2CCCC[C@@H]12`, the Potency entry in [1] was “inactive”. In addition, the activity change, negative = inhibition in test [2] was -9.64% (inactive). The max response was -24.5% in [2] (setting [20]) and -31.5% in [2] (setting [21]). In addition, in test [3], the result was inactive.

For the compound `C[C@]12CCC3C(C=CC4=CC(=O)CC[C@]43C)C1CC[C@]2(O)CCC(=O)O` (some centres undefined), the Potency entry in test [4], in test [5] and in [6] was “inactive” each time. In addition, the activity change, negative = inhibition in test [2] is 1.44% (inactive). The results for the max response in test [2] (setting [20]) and in [2] (setting [21]) were 28.8% and 34.1%, respectively.

`C[C@H]1C(=O)O[C@H]2CCN3CC=C(COC(=O)[C@](C)(O)[C@@]1(C)O)C23` (some centres undefined): the Potency entry in [1] was “inactive”. Moreover, the activity change, negative = inhibition in [2] is -4.35% (inactive). Further, the max response amounted to 5.67% in test [2] (setting [20]) and 3.38% in test [2] (setting [21]). Moreover, the outcome in test [3] was inactive.

On to `CC1(C)C(=O)C=C[C@@]2(C)C1=C(O)C(=O)[C@@]1(C)C2CC[C@@]2(C)C(c3ccoc3)C[C@H]3O[C@@]321` (some centres undefined), for which the Potency in test [1] was 0.501 µM (active). The Potency entry in [7], in test [4] and in test [5] was “inactive” throughout. In test [2], the activity change, negative = inhibition was 0.256% (inactive). For the same compound, the max response in test [2] (setting [20]) stood at 0.732%; in test [2] (setting [21]), 3.61%.

`CC(C)N1C(=O)c2ccccc2NS1(=O)=O`: the Potency entry in test [1], in test [4], in test [5], in test [9], in [12] and in test [18] was “inactive” in each case. In test [2], the activity change, negative = inhibition was 2.96% (inactive). For the same compound, the max response is 13.1% in test [2] (setting [20]); 17.2% in test [2] (setting [21]); 55.3% in [8]; -6.21% in [11]; -4.57% in test [13]; 0.0964% (inactive) in test [14]. Besides, the max response in test [15] is -0.187% (inactive); in test [16] it was 7.65% (inactive); in test [17], -4.24% (inactive); in [19], -1.76% (inactive). Moreover, the compound was classed as inactive in test [10].

On to `O=c1ccc2cc(OC3OC(CO)C(O)C(O)C3O)c(O)cc2o1` (centres undefined), for which, in test [2], the activity change, negative = inhibition was -4.17% (inactive). Further, the figures for the max response in test [2] (setting [20]) and in [2] (setting [21]) were -25.8% and -27.2%, respectively. The result in test [3] was inactive.

Turning to `CC(C)(O)[C@@H]1C2OC(=O)[C@@H]1[C@]1(O)C[C@H]3O[C@]34C(=O)O[C@H]2[C@]14C`, the activity change, negative = inhibition in test [2] is 5.46% (inactive). The max response in [2] (setting [20]) amounted to 3.27%; in test [2] (setting [21]) it was 5.39%. Further, the outcome in [3] was inactive.

Turning to `CC(=O)N1CC2CC(C1)c1cccc(=O)n1C2` (centres undefined), in test [1], the Potency entry was “inactive”. Also, the activity change, negative = inhibition in test [2] is -4.96% (inactive). Besides, the max response was -29.2% in test [2] (setting [20]) and -33.4% in test [2] (setting [21]). The call in test [3] was inactive.
